# Reference: PubChem BioAssay AID1851 (National Center for Advancing Translational Sciences (NCATS), 2009)
# Among all 16,000 compounds or so, about 2,600 (16%) were called active. Inconclusive results (about 20%) are left out. The call rests on the fitted dose curve; in most records, active means well fitted curve in the direction sought with a large enough effect; inconclusive means small, poorly fitted or top-dose-only effect, or effect the other way; inactive means no such curve, though single readings can be large or run the other way. A selection follows.
# Biological target: Cytochrome P450 2D6 (Homo sapiens) (UniProt P10635)
# Assay: Cytochrome panel assay with activity outcomes
# Details: recombinant CYP, pro-luciferin dealkylation, luminescence, p450-cyp2d6; series mostly up to 57.1 µM; activity, negative = inhibition: at the top concentration
# On the % scale 0 is the no-effect control and ±100 the full control effect.
# Chain of Cytochrome P450 2D6 (Homo sapiens) (P10635 whole entry, looked up): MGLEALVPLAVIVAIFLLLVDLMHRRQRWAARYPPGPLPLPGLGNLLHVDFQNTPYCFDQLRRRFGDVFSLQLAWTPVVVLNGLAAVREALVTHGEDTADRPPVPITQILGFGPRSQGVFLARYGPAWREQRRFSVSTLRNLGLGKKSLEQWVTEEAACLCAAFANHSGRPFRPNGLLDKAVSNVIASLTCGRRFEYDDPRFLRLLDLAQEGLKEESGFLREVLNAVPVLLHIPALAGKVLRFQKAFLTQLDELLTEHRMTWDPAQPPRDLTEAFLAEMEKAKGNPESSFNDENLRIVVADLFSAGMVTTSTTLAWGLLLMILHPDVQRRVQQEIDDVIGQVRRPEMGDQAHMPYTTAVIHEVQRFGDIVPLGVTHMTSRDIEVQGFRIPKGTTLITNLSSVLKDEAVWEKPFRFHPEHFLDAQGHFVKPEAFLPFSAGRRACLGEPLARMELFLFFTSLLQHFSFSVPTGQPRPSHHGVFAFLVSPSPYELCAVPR
SMILES,"activity, negative = inhibition",AC50
CCOC(=O)CSc1ncc(OC)c(Sc2ccc(Cl)cc2)n1,-24.8% (inactive),–
COc1cccc(OCc2nnc(SCC(=O)NCc3ccco3)n2C)c1,-15% (inactive),–
O=S(=O)(c1ccccc1S(=O)(=O)N1CCCCC1)N1CCCCC1,-8.09% (inactive),–
CN1CCCC[C@@H]1CCN1CCCCC1,-1.48% [at 11.4 µM] (inactive),–
O=C1C2C3C=CC(C2C(=O)N1CN1CCOCC1)C1C2C(=O)N(CN4CCOCC4)C(=O)C2C31 (stereo not drawn),17.4% [at 11.4 µM] (inactive),–
O=c1c(-c2ccc(Cl)cc2)nc2cnc(N3CCOCC3)nc2n1CCc1ccccc1,3.89% (inactive),–
O=C(c1cc(C(F)(F)F)cc(C(F)(F)F)c1)N1CCC[C@@]2(CCN(Cc3nccs3)C2)C1,-15.2% (inactive),–
O=S(=O)(Nc1ccc(Cc2ccncc2)cc1)c1ccc(Br)cc1,–,0.631 µM (active)
Cc1occc1C(=O)NNC(=O)Cc1ccccc1,-7.57% (inactive),–
O=C(N/N=C/c1ccncc1)c1cc2c(ccc3ccccc32)o1,-14.2% (inactive),–
CC(C)(C)c1ccc(C(=O)c2c[nH]c(C(=O)NCCCn3ccnc3)c2)cc1,–,5.01 µM (active)
O=C(c1cc(C(F)(F)F)cc(C(F)(F)F)c1)N1CCC2(CC1)CCN(c1ncccn1)CC2,-13.1% (inactive),–
COc1cccc(Nc2ncc3nc(CCc4ccccc4)c(=O)n(CCC#N)c3n2)c1,-3.89% (inactive),–
Cc1ccc(NC(=S)c2nc3ccccc3s2)cc1,-15.2% (inactive),–
C[C@@H](c1ccccc1)N1C(=O)[C@H]2[C@H]3[C@H](O)[C@H](O)C/C(=N/OC[C@@H](O)COCc4ccco4)[C@H]3CC[C@@H]2C1=O,-0.906% [at 11.4 µM] (inactive),–
COc1ccc(S(=O)(=O)N(CC(=O)N2CCCC2)Cc2ccccc2)cc1,-30.1% (inactive),–
O=C(NCc1cn(-c2ccccc2)nc1-c1ccccc1)c1cc([N+](=O)[O-])cc([N+](=O)[O-])c1,-2.14% (inactive),–
COC(=O)CSC1=C(C#N)C(c2cccc(F)c2)CC(=O)N1 (stereo not drawn),-27.1% (inactive),–
C#CCn1c(=O)c2c(ncn2C)n(C)c1=O,-6.36% (inactive),–
Nc1cc(=O)[nH]c(N)n1,5.2% (inactive),–
O=C1CSC(c2ccccc2F)N1c1cc(Cl)ccc1O (stereo not drawn),–,31.6 µM (active)
NS(=O)(=O)c1cc(Br)c(N=Nc2ccc(O)c3ncccc23)c(Br)c1,-4.11% [at 11.4 µM] (inactive),–
C[C@H](NC[C@H](O)CP(=O)(O)Cc1ccccc1)c1ccc(Cl)c(Cl)c1,–,0.0501 µM (active)
COc1ccc(-n2c(=O)c(-c3cccs3)nc3cnc(Nc4cccc(OC)c4)nc32)cc1,6% (inactive),–
OC[C@@H]1NC[C@@H](O)[C@@H](O)[C@H]1O,4.42% (inactive),–

SMILES,"activity, negative = inhibition",AC50
Cc1ccc2nc(NC(=O)COC(=O)CSc3nc(C)cc(C)n3)sc2c1,-23.1% (inactive),–
Nc1nccc(Nc2ccc(S(N)(=O)=O)cc2)n1,-5.16% [at 11.4 µM] (inactive),–
Cc1ccc(C(=O)Oc2cc(C)n(C)c(=O)c2)cc1,-3.57% (inactive),–
COC(=O)N1CCC2(CC1)CN(C(=O)Nc1ccc(OC)cc1)C2,-6.61% (inactive),–
CCOC(=O)c1c(C)oc2c1cc(O)c1ccccc12,-3.41% (inactive),–
O=c1c2ccccc2nc2n1CCc1c-2[nH]c2ccccc12,-4.05% (inactive),–
COc1ccc(NC(=O)c2ccc(-n3cccn3)nc2)c(OC)c1,0.442% (inactive),–
COc1cccc2cc3c(=O)oc4ccccc4c3nc12,1.36% (inactive),–
S=C(S)NCCCn1ccnc1,–,0.794 µM (active)
O=C(Nc1ccc(-c2nc3ccccc3o2)cc1)c1ccc(N2CCOCC2)c([N+](=O)[O-])c1,-4.29% (inactive),–
N#Cc1c(-c2ccccc2)ccnc1Oc1ccccc1,-8.61% (inactive),–
COc1ccc(O[C@H]2C=C[C@@H](c3ccccc3)O[C@H]2CO/N=C2/c3cc(OC)ccc3O[C@@H](c3cccc(OC)c3)[C@H]2O)cc1,-21.5% [at 11.4 µM] (inactive),–
Cc1nn(CC(O)COc2ccc3c(c2)CCC3)c(C)c1Br (stereo not drawn),-17% (inactive),–
CC1(C)Oc2cc(N)c([N+](=O)[O-])cc2O1,-5.57% (inactive),–
CN1CCc2cccc3c2[C@H]1Cc1ccc(O)c(O)c1-3,–,12.6 µM (active)
c1ccc2c(CSCc3cccc4ccccc34)cccc2c1,9.11% [at 11.4 µM] (inactive),–
CC1CCCC(C)N1C(=O)c1cc(-c2ccc(Cl)c(Cl)c2)on1 (stereo not drawn),-10.3% (inactive),–
Sc1ccc2ccccc2c1CNCc1ccccc1,–,1.26 µM (active)
O=S(=O)(c1ccccc1)N1CCC2(CCCN(c3ncccn3)C2)CC1,–,12.6 µM (active)
Cc1nc2cnc(Oc3ccccc3)nc2n(C)c1=O,1.84% (inactive),–
COc1ccc(C(F)(F)F)cc1N/C=C\c1nnnn1-c1ccccc1,-1.69% (inactive),–
CC(=O)c1c(O)cc(=O)n(-c2ccccc2)c1-c1cccc2ccccc12,-2.04% (inactive),–
O=C(CSCc1cccc(Cl)c1)NCc1ccc2c(c1)OCO2,–,1 µM (active)
Oc1ccc(Cl)cc1Cc1cc(Cl)cc(Cc2cc(Cl)ccc2O)c1O,-10.5% [at 11.4 µM] (inactive),–
Cn1cccc1C(=O)N1CCC[C@@]2(CCN(c3ccccc3)C2)C1,-18.6% (inactive),–

SMILES,"activity, negative = inhibition",AC50
N#Cc1cccc(-c2nc3cnc(N4CCNCC4)nc3n(C3CC3)c2=O)c1,2.08% (inactive),–
Cc1cc(Oc2ccccc2)nc(-c2ccccc2)n1,-9.47% (inactive),–
BrC(c1cccc2ccccc12)c1cccc2ccccc12,11.2% [at 11.4 µM] (inactive),–
O=c1[nH]c(=S)[nH]nc1Cc1ccccc1,4.49% (inactive),–
CCCc1cc(=O)oc2cc(OCc3cc(OC)c(OC)c(OC)c3)c(Cl)cc12,-0.725% (inactive),–
N#C/C(=C\NC(=S)c1ccncc1)c1nc2ccccc2s1,-9.99% [at 11.4 µM] (inactive),–
NC(N)=NNC(=O)C(=O)O,7.44% [at 11.4 µM] (inactive),–
CC(C)c1nnc(NC(=O)c2sc3ccccc3c2Cl)s1,-12% (inactive),–
N#Cc1ccc(-c2ccc(F)cc2)nc1Sc1ccccc1,-6.07% (inactive),–
O=C(O)CSc1ccn(Cc2ccccc2)c1,9% [at 11.4 µM] (inactive),–
CCC(C)Nc1c([N+](=O)[O-])cc(C)cc1[N+](=O)[O-] (stereo not drawn),-14.5% (inactive),–
CC[C@]1(O)C[C@@H]2CN(CCc3c([nH]c4ccccc34)[C@](C(=O)OC)(c3cc4c(cc3OC)N(C)[C@H]3[C@](O)(C(=O)OC)[C@@H](C(=O)OC)[C@@]5(CC)C=CCN6CC[C@@]43[C@@H]65)C2)C1,6.57% (inactive),–
O=C(/C=C/c1ccc(Br)cc1)NC1CCCCCC1,-29.1% (inactive),–
COc1ccc2c(c1OC)C(=O)OC2Nc1ncccc1C (stereo not drawn),-10.4% (inactive),–
CCOC(=O)C(=CNc1ncccc1C)C(=O)OCC,–,8.91 µM (active)
COc1cc2c(cc1OC)C(C(=O)N1CCN(c3ccccn3)CC1)C(c1cccs1)N(C)C2=O (stereo not drawn),-6.69% (inactive),–
N#CC(c1ccc(Cl)cc1)c1nc2ccccc2nc1C(F)(F)F (stereo not drawn),-19.3% (inactive),–
Cc1cc(-c2cccc([N+](=O)[O-])c2)nc2ccc3ccccc3c12,1.13% (inactive),–
COc1ccc(Cc2nnc(NC(=O)c3ccco3)s2)cc1,6.69% (inactive),–
CNc1oc(-c2cccs2)nc1C#N,-4.23% (inactive),–
CC12CCC(C(=O)Nc3ncc([N+](=O)[O-])s3)(OC1=O)C2(C)C (stereo not drawn),4.91% (inactive),–
COc1cccc(OC)c1/C(O)=C(\C#N)c1nc2ccccc2[nH]1,-4.28% (inactive),–
CCc1c(O)c2c(c(O)c1C(C)=O)C(=O)c1c(cc(O)c(C(=O)O)c1C(=O)O)C2=O,0.869% [at 11.4 µM] (inactive),–
CCOc1cccc(C2C(C(=O)c3ccc(C)o3)=C(O)C(=O)N2Cc2ccncc2)c1 (stereo not drawn),-2.19% (inactive),–
CC(C)NC(=O)N1CC[C@@]2(CCCN(C(=O)c3cccn3C)C2)C1,6.81% (inactive),–

SMILES,"activity, negative = inhibition",AC50
CC(C)C12CC[C@@]3(CC[C@H]4[C@@](C)(CCC[C@]4(C)C(=O)O)[C@@H]3C1)[C@@H](CN)C2,6.15% [at 11.4 µM] (inactive),–
CC(=O)[C@@H]1CC[C@@H]2[C@@H]3C[C@H](C)C4=CC(=O)CC[C@@]4(C)[C@H]3[C@H](O)C[C@]21C,-5.2% [at 25.6 µM] (inactive),–
S=C(NCc1ccco1)N1CCN(Cc2ccco2)CC1,–,7.94 µM (active)
COc1ccc(NC(=O)N2CCC3(CC2)CCN(C(=O)c2cnccn2)CC3)cc1,-1.61% (inactive),–
CC(=O)N1CCc2cc(Br)cc(S(=O)(=O)N3CCN(C(=O)c4ccco4)CC3)c21,11.4% (inactive),–
O=C(Nc1cc2ccccc2oc1=O)C1CCCCC1,-12.9% (inactive),–
O=C(N/N=C(\c1ccccc1)c1cccnc1)C(O)(c1ccccc1)c1ccccc1,-25.7% (inactive),–
CN1CCC[C@@H](CC2c3ccccc3Sc3ccccc32)C1,–,0.316 µM (active)
COc1cccc(Cn2c(=O)c(CCc3ccccc3)nc3cnc(N(C)C)nc32)c1,-1.17% (inactive),–
Cc1cccc(CNc2ncncc2-c2ccc3c(c2)OCO3)c1,–,6.31 µM (active)
CC(CCc1ccccc1)NS(=O)(=O)c1ccccc1 (stereo not drawn),-24% (inactive),–
COc1ccccc1-c1ccc2ncnc(Nc3ccccc3)c2c1,–,10 µM (active)
COc1ccc(-c2noc(C3CCCN(C(=O)c4ccccc4OC)C3)n2)cc1OC (stereo not drawn),-13.3% (inactive),–
COc1ccc(-c2nc3cnc(N4CCN(C)CC4)nc3n(CCC#N)c2=O)cc1,4.55% (inactive),–
Nc1ccccc1Nc1ccccc1,–,22.4 µM (active)
CCn1c(CCNC(=O)c2ccccc2Cl)n[nH]c1=S,7.62% (inactive),–
Cc1cc(C)n(-c2nc(NCC(C)O)c3c4c(sc3n2)COC(C)(C)C4)n1 (stereo not drawn),-1.92% (inactive),–
O=C(O)c1cccc(OCCO)c1,5.58% [at 11.4 µM] (inactive),–
Cc1ccc2nc(SCC(=O)c3ccc4c(c3)OCO4)[nH]c2c1,–,4.47 µM (active)
O=S(=O)(Nc1ccc(Cc2ccncc2)cc1)c1ccc(Cl)c(Cl)c1,–,1 µM (active)
CC1=CC(=O)N(c2cccc(C(F)(F)F)c2)C1c1ccc(Cl)cc1 (stereo not drawn),–,2.51 µM (active)
CCOC(=O)c1cnn(-c2nc(-c3ccc(F)cc3)cs2)c1C(F)(F)F,-14.3% (inactive),–
CC(=O)NCCNc1cc(-c2ccccc2C)ncn1,-9.8% (inactive),–
